{"source": "paper PMC7862700", "about": "“An all-to-all approach to the identification of sequence-specific readers for epigenetic DNA modifications on cytosine”", "assay_in_all_cases": "DAPPL (digital affinity profiling via proximity ligation, sequencing); 10 mM Tris-HCl pH 7.5, 50 mM NaCl, 1 mM DTT, 4% glycerol, room temperature, 30 min; GST-TFs on glutathione beads, 16-mer random dsDNA library, 0.1% formaldehyde crosslink after washing; high values mean tight binding", "key": {"FEV": {"target": "T1, FEV (Homo sapiens, UniProt Q99581 1-238)", "T1 sequence": "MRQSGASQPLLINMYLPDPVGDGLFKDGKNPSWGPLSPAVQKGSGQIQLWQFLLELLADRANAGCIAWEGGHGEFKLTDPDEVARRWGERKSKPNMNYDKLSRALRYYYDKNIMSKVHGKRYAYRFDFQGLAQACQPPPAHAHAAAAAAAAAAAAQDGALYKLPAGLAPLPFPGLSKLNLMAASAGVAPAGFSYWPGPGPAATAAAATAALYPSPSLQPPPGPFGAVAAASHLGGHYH", "details": "protein: recombinant; tags: N-terminal GST; dsDNA, one strand shown", "how_it_was_run": "(§1)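 Beads coated with glutathione captured GST-fused human transcription factors that had been expressed in yeast, and the factors were then given DNA barcodes and pooled with a tag-only sample. The pools were incubated with 200 nmole of a random double-stranded 16-mer DNA library in Tris/NaCl/DTT/glycerol buffer for 30 min at room temperature, washed, crosslinked with 0.1% formaldehyde and proximity-ligated with BsaI/T4 ligase at 37 °C for 1 h. PCR amplification and Illumina NextSeq500 sequencing came last. Binding signal is each hexamer's read frequency for a factor divided by its frequency for the tag-only sample.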"}, "ETV5": {"target": "ETV5 (Homo sapiens, UniProt P41161 1-510)", "sequence (P41161 whole entry)": "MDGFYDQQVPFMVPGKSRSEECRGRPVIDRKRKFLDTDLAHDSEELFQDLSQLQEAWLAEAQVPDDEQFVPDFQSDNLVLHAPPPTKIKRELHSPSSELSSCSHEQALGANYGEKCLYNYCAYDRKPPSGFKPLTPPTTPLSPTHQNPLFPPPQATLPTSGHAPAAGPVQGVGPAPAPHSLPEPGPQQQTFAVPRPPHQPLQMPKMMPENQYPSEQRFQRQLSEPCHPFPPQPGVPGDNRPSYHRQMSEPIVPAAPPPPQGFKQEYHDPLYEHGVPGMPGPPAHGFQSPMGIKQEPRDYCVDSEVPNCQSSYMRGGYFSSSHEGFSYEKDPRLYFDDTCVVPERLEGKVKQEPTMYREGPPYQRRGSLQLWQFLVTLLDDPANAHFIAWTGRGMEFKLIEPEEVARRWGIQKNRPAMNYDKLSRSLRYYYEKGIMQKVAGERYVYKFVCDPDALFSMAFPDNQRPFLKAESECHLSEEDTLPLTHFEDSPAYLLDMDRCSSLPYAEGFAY", "details": "protein: recombinant; tags: N-terminal GST; dsDNA, one strand shown", "how_it_was_run": "as §1"}, "HSF1": {"target": "HSF1 (Homo sapiens, UniProt Q00613 1-529)", "sequence (Q00613 whole entry)": "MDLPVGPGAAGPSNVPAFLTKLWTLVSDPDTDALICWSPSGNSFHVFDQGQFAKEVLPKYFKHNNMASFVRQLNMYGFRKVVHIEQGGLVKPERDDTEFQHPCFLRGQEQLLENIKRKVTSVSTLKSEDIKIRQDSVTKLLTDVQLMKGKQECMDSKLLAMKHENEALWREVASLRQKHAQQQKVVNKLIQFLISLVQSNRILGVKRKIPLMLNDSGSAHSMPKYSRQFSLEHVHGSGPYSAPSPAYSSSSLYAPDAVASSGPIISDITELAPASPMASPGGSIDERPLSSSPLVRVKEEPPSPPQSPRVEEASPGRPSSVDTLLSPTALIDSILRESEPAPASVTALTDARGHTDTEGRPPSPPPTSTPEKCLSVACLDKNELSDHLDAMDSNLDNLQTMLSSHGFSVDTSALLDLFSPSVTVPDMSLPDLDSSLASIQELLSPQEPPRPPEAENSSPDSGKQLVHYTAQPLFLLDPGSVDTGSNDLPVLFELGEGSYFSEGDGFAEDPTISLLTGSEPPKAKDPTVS", "details": "protein: recombinant; tags: N-terminal GST; chain copies: 3; dsDNA, one strand shown", "how_it_was_run": "as §1"}, "SPIC": {"target": "T2, SPIC (Homo sapiens, UniProt Q8N5J4 1-248)", "T2 sequence": "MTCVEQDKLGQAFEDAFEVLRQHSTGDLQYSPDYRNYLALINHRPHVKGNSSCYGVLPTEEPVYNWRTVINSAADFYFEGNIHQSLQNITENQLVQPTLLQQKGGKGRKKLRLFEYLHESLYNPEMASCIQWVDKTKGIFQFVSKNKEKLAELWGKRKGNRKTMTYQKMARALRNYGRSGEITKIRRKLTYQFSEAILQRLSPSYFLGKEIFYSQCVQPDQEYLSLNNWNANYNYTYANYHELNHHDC", "details": "protein: recombinant; tags: N-terminal GST; dsDNA, one strand shown", "how_it_was_run": "as §1"}, "ELF4": {"target": "ELF4 (Homo sapiens, UniProt Q99607 1-663)", "sequence (Q99607 whole entry)": "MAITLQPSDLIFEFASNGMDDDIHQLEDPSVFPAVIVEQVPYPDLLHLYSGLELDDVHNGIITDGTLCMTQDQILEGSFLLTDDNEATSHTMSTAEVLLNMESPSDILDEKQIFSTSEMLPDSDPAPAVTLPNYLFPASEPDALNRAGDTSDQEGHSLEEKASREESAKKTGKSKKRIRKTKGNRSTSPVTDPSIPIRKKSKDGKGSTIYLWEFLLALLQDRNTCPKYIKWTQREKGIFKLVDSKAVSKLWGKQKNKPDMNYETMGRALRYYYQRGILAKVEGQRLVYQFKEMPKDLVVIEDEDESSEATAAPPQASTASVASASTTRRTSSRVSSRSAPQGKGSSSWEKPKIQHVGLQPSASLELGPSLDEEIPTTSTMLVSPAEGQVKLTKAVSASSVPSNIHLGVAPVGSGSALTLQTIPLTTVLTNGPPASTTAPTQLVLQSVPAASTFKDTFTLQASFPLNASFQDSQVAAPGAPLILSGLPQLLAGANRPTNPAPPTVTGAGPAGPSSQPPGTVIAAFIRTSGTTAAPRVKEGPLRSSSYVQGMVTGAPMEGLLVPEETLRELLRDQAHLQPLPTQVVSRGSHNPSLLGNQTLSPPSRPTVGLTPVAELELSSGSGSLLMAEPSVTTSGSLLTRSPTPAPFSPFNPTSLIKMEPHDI", "details": "protein: recombinant; tags: N-terminal GST; dsDNA, one strand shown", "how_it_was_run": "as §1"}, "ELK4": {"target": "T3, ELK4 (Homo sapiens, UniProt P28324-2 1-405)", "T3 sequence": "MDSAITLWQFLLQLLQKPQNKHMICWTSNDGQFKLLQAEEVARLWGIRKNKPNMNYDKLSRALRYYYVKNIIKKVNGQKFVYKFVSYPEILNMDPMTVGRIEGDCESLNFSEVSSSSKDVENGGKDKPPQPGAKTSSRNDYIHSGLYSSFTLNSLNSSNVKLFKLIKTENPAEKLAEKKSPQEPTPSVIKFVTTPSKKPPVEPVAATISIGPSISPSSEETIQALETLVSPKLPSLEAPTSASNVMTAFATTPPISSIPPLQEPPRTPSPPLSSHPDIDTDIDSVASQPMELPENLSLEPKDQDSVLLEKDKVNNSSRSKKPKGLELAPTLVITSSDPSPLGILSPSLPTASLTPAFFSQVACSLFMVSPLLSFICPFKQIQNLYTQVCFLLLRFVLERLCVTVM", "details": "protein: recombinant; tags: N-terminal GST; dsDNA, one strand shown", "how_it_was_run": "as §1"}, "ETV2": {"target": "T4, ETV2 (Homo sapiens, UniProt O00321 1-342)", "T4 sequence": "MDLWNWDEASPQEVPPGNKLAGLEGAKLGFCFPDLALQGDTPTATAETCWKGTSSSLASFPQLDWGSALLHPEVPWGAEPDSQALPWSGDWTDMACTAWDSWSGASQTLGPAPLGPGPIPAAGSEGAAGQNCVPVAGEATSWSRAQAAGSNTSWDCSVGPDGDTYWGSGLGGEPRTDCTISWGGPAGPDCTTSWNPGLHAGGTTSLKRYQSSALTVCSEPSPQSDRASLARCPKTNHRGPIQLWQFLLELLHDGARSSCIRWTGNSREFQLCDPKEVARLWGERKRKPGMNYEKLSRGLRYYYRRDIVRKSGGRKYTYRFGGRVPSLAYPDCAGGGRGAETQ", "details": "protein: recombinant; tags: N-terminal GST; dsDNA, one strand shown", "how_it_was_run": "as §1"}, "ELF3": {"target": "T5, ELF3 (Homo sapiens, UniProt P78545 1-371)", "T5 sequence": "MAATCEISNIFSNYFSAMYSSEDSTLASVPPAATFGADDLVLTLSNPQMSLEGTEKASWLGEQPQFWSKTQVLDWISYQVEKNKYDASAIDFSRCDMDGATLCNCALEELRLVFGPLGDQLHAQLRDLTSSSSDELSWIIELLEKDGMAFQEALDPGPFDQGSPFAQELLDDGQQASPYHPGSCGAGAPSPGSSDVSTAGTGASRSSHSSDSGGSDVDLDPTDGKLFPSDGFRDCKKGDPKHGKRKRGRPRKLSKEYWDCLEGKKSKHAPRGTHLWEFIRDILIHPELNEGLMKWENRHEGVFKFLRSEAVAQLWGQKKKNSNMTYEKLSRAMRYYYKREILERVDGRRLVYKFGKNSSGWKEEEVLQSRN", "details": "protein: recombinant; tags: N-terminal GST; dsDNA, one strand shown", "how_it_was_run": "as §1"}, "CRX": {"target": "CRX (Homo sapiens, UniProt O43186 1-299)", "sequence (O43186 whole entry)": "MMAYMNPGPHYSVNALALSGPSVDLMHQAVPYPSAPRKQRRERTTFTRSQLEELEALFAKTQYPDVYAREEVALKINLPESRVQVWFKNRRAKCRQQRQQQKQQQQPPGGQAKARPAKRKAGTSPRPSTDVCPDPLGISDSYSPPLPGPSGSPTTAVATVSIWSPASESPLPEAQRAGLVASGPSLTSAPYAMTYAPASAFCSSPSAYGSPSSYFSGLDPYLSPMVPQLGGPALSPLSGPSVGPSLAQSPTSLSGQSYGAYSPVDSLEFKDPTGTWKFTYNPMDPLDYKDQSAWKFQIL", "details": "protein: recombinant; tags: N-terminal GST; dsDNA, one strand shown", "how_it_was_run": "as §1"}, "ETV1": {"target": "ETV1 (Homo sapiens, UniProt P50549 1-477)", "sequence (P50549 whole entry)": "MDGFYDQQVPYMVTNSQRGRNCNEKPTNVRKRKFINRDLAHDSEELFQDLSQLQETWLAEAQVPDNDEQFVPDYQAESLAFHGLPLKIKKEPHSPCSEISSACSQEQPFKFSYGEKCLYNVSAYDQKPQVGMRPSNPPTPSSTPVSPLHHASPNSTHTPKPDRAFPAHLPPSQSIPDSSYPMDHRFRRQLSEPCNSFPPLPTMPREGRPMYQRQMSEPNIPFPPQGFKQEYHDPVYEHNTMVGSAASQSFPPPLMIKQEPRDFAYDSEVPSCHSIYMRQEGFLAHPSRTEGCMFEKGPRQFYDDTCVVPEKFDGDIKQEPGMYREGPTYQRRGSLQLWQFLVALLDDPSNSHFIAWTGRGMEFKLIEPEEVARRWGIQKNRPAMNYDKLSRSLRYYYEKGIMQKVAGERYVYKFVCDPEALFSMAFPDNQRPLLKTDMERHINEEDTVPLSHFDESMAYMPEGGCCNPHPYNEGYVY", "details": "protein: recombinant; tags: N-terminal GST; dsDNA, one strand shown", "how_it_was_run": "as §1"}}}
{"sequence": "CTACCA", "values": [{"measurement": "binding signal", "setting": "FEV", "result": "1.14 fold enrichment (6-mer frequency, TF over GST control)"}, {"measurement": "binding signal", "setting": "ETV5", "result": "1.2 fold enrichment (6-mer frequency, TF over GST control)"}, {"measurement": "binding signal", "setting": "HSF1", "result": "1.24 fold enrichment (6-mer frequency, TF over GST control)"}, {"measurement": "binding signal", "setting": "SPIC", "result": "1.14 fold enrichment (6-mer frequency, TF over GST control)"}, {"measurement": "binding signal", "setting": "ELF4", "result": "1.39 fold enrichment (6-mer frequency, TF over GST control)"}, {"measurement": "binding signal", "setting": "ELK4", "result": "1.24 fold enrichment (6-mer frequency, TF over GST control)"}, {"measurement": "binding signal", "setting": "ETV2", "result": "1.1 fold enrichment (6-mer frequency, TF over GST control)"}, {"measurement": "binding signal", "setting": "ELF3", "result": "1.17 fold enrichment (6-mer frequency, TF over GST control)"}, {"measurement": "binding signal", "setting": "CRX", "result": "1.09 fold enrichment (6-mer frequency, TF over GST control)"}, {"measurement": "binding signal", "setting": "ETV1", "result": "1.27 fold enrichment (6-mer frequency, TF over GST control)"}]}
